Measurements: PubChem BioAssay (NCI)
The panel holds about 83,000 compounds, 20% with a hit somewhere; the sample as a whole holds those more often.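 In brief: 96-well plates, 48 h treatment, single concentration, percent growth endpoint.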 Active and inactive are the calls of the source. Rule for the calls: active = growth percent below 10; inactive = the rest.

Tests used:
Assay in all cases: NCI-60 one-dose screen, 48 h (100 = growth as untreated, 0 = no growth, -100 = all killed)
SK-MEL-2 melanoma = details: 10 µM
SN12C renal = details: 10 µM unless noted
UO-31 renal = details: 10 µM unless noted
TK-10 renal = details: 10 µM unless noted
ACHN renal = details: 10 µM unless noted
CAKI-1 renal = details: 10 µM unless noted
A498 renal = details: 10 µM unless noted
CCRF-CEM leukemia = details: 10 µM unless noted
MOLT-4 leukemia = details: 10 µM unless noted
EKVX NSCLC = details: 10 µM unless noted

Measured: growth

N#Cc1c(-c2ccc(C(F)(F)F)cc2)cc(NCC2CCS(=O)(=O)CC2)n2c1nc1ccccc12
inactive: SK-MEL-2 melanoma 89.7% | SN12C renal 82.3% | UO-31 renal 56.2% | TK-10 renal 93.1% | ACHN renal 86.8% | CAKI-1 renal 80.9% | A498 renal 55.3% | CCRF-CEM leukemia 86.2% | MOLT-4 leukemia 74.3%

CC(=O)OC1Oc2ccccc2-c2oc(=O)c(-c3cc4ccc(N(C)C)cc4oc3=O)cc21 (stereo not drawn)
inactive: SK-MEL-2 melanoma 46.7% | EKVX NSCLC 35.3% | SN12C renal 72% | TK-10 renal 12.2% | ACHN renal 47.4% | CAKI-1 renal 46.1% | A498 renal 14.2%
active: CCRF-CEM leukemia 6.68% | MOLT-4 leukemia -28.3%

CC(C)n1c(NCCc2ccc(O)c(O)c2)nc2c1c(=O)n(C)c(=O)n2C
inactive: SK-MEL-2 melanoma 107% | SN12C renal 98.4% | UO-31 renal 87.3% | TK-10 renal 84.6% | ACHN renal 99.3% | CAKI-1 renal 88.1% | CCRF-CEM leukemia 99.6% | MOLT-4 leukemia 105%

Cc1ccc(-c2nc3ccc(Cl)cn3c2NC2CCCCC2)o1
inactive: SK-MEL-2 melanoma 88.9% | EKVX NSCLC 80.7% | SN12C renal 87.3% | TK-10 renal 87.9% | ACHN renal 83.1% | CAKI-1 renal 60.6% | A498 renal 53.3% | CCRF-CEM leukemia 79.8% | MOLT-4 leukemia 43.4%

N#Cc1c(NC(=O)c2cccs2)[n+]([O-])c2ccc(F)cc2[n+]1[O-]
inactive: SK-MEL-2 melanoma 92.9% | EKVX NSCLC 86.4% | SN12C renal 98.3% | TK-10 renal 117% | ACHN renal 89% | CAKI-1 renal 90.7% | MOLT-4 leukemia 90.2%

CC(=O)Oc1ccccc1C(=O)N=C1[Se]CCN1C(=O)c1ccccc1OC(C)=O
inactive: CCRF-CEM leukemia 18.6%
active: SK-MEL-2 melanoma -18.4% | SN12C renal -30% | UO-31 renal -91% | TK-10 renal -72.3% | ACHN renal -91.5% | CAKI-1 renal -97.7% | A498 renal -94% | MOLT-4 leukemia 6.05%

Clc1ccc(/C=C/c2cc(N3CCOCC3)c3cc(Cl)c(Cl)cc3n2)cc1
inactive: SK-MEL-2 melanoma 104% | SN12C renal 20.1% | UO-31 renal 12.5% | TK-10 renal 92.8% | ACHN renal 94.3% | CAKI-1 renal 78.6% | A498 renal 67.7%
active: CCRF-CEM leukemia 4.25% | MOLT-4 leukemia 1.45%

O=C(Nc1ccc(C(=O)Nc2ccc(C3=NCCCN3)cc2)cc1)Nc1ccc(C2=NCCCN2)cc1
inactive: SK-MEL-2 melanoma 62.8% | SN12C renal 91.6% | UO-31 renal 82.6% | TK-10 renal 96.7% | ACHN renal 86% | A498 renal 119% | CCRF-CEM leukemia 70.9% | MOLT-4 leukemia 81.5%

NC(=O)c1n[nH]n2c1nc(=O)c1c3c(sc12)CCCC3
inactive: SK-MEL-2 melanoma 106% | EKVX NSCLC 101% | SN12C renal 101% | TK-10 renal 106% | ACHN renal 111% | A498 renal 115% | CCRF-CEM leukemia 84.2% | MOLT-4 leukemia 100%

N#Cc1c(NC(=O)c2ccco2)[n+]([O-])c2cc(F)c(F)cc2[n+]1[O-]
inactive: SK-MEL-2 melanoma 97.2% | EKVX NSCLC 109% | SN12C renal 94.9% | TK-10 renal 80.2% | ACHN renal 97.8% | CAKI-1 renal 66.7% | CCRF-CEM leukemia 67.2% | MOLT-4 leukemia 75%

O=C(N/N=C/c1ccc(Cl)cc1)c1cc(-c2cc3ccccc3o2)nn1-c1ccccc1
inactive: SK-MEL-2 melanoma 91.2% | EKVX NSCLC 89.6% | SN12C renal 94.9% | TK-10 renal 94.8% | ACHN renal 93.5% | CAKI-1 renal 100% | CCRF-CEM leukemia 95.6% | MOLT-4 leukemia 78%

CN(N)c1nc2sc3c(c2c(=O)[nH]1)CCCC3
inactive: SK-MEL-2 melanoma 103% | EKVX NSCLC 86.6% | SN12C renal 104% | TK-10 renal 111% | ACHN renal 107% | A498 renal 101% | CCRF-CEM leukemia 98.9% | MOLT-4 leukemia 97.5%

COc1ccc(C2OC(c3cc(-c4cc5ccccc5o4)nn3-c3ccccc3)=NN2C(C)=O)cc1 (stereo not drawn)
inactive: SK-MEL-2 melanoma 94.5% | EKVX NSCLC 94.5% | SN12C renal 93.2% | TK-10 renal 111% | ACHN renal 99.3% | CAKI-1 renal 100% | CCRF-CEM leukemia 95.5% | MOLT-4 leukemia 83%

CN1CCN(c2nc(NCCNc3ccnc4cc(Cl)ccc34)c3ccccc3n2)CC1
inactive: EKVX NSCLC 52.3% | SN12C renal 10.9% | TK-10 renal 16.5% | A498 renal 102%
active: SK-MEL-2 melanoma -45.5% | ACHN renal 5.61% | CCRF-CEM leukemia 3.19% | MOLT-4 leukemia 6.2%

COc1cc(C2CC(c3ccc(Cl)cc3)=NN2c2ccc(Cl)cc2)cc(OC)c1OC (stereo not drawn)
inactive: SK-MEL-2 melanoma 98.8% | SN12C renal 88.4% | UO-31 renal 77.1% | TK-10 renal 98% | ACHN renal 86% | CAKI-1 renal 82.3% | A498 renal 88% | CCRF-CEM leukemia 84.7% | MOLT-4 leukemia 67.8%

CC12O[C@H](C[C@@H](OC(=O)CCC(=O)O)[C@H]1O)n1c3ccccc3c3c4c(c5c6ccccc6n2c5c31)C(=O)NC4=O
active: TK-10 renal 2.26% | A498 renal -30.6% | MOLT-4 leukemia 5.17%
inactive: SK-MEL-2 melanoma 23.3% | EKVX NSCLC 42.9% | SN12C renal 38.9% | ACHN renal 19.4%

COc1ccc(-c2cc3c(oc2=O)-c2ccccc2OC3OC(C)=O)cc1 (stereo not drawn)
active: CCRF-CEM leukemia -25.9%
inactive: SK-MEL-2 melanoma 100% | EKVX NSCLC 73.2% | SN12C renal 91.5% | TK-10 renal 104% | ACHN renal 102% | CAKI-1 renal 113% | A498 renal 100% | MOLT-4 leukemia 72.4%

CCN(CC)CCCC(C)Nc1cc(-c2ccc(C(F)(F)F)cc2)c(C#N)c2nc3ccccc3n12 (stereo not drawn)
inactive: SK-MEL-2 melanoma 79.3% | EKVX NSCLC 35.6% | TK-10 renal 68.2% | CAKI-1 renal 52.2% | A498 renal 87.5%
active: SN12C renal -30.3% | ACHN renal -65.2% | CCRF-CEM leukemia -7.3% | MOLT-4 leukemia -28.2%

COc1cc(-c2nc(C(=O)Nc3ccc(C)cc3)nn2-c2ccc(F)c(F)c2)cc(OC)c1OC
inactive: SK-MEL-2 melanoma 89.5% | SN12C renal 97.5% | UO-31 renal 72.9% | TK-10 renal 98.8% | ACHN renal 105% | A498 renal 112% | CCRF-CEM leukemia 102% | MOLT-4 leukemia 94.9%

CC[n+]1c(/C=C/C=C2\N(C)c3ccccc3C2(C)C)sc2ccccc21
active: SK-MEL-2 melanoma -16.2% | SN12C renal 5.6% | ACHN renal 7.97% | CCRF-CEM leukemia 3.17% | MOLT-4 leukemia -19.1%
inactive: UO-31 renal 12.6% | TK-10 renal 21.5% | A498 renal 12.3%

Clc1nc(Cl)c2ncn(CC#CCn3cnc4c(Cl)nc(Cl)nc43)c2n1
active: EKVX NSCLC -39.3% | SN12C renal 3.09% | TK-10 renal -31.5% | ACHN renal -53.3% | CAKI-1 renal -96.5% | CCRF-CEM leukemia -62.2% | MOLT-4 leukemia 1.03%
inactive: SK-MEL-2 melanoma 65.3%

COc1cnc2c(c1)C(=O)c1c-2n(CCCN2CCC(N)CC2)c(=O)c2cc([N+](=O)[O-])ccc12
active: MOLT-4 leukemia 0.263%
inactive: SK-MEL-2 melanoma 109% | EKVX NSCLC 75.7% | SN12C renal 21.6% | TK-10 renal 82.6% | ACHN renal 19.8% | CAKI-1 renal 45.2% | A498 renal 62.6%

CSC1=C(N)C(=O)c2[nH]cc(CO)c2C1=N
active: SK-MEL-2 melanoma -52.3% | SN12C renal -49% | UO-31 renal -96% | TK-10 renal -83.7% | ACHN renal 1.86% | A498 renal -89.6% | CCRF-CEM leukemia 3.16% | MOLT-4 leukemia -24.3%

Cc1cc(N2CCOCC2)nc(N(CCNc2ccnc3cc(Cl)ccc23)Cc2cccs2)n1
inactive: SN12C renal 42.3% | TK-10 renal 19.4% | A498 renal 22.8%
active: SK-MEL-2 melanoma -39.4% | UO-31 renal -8.69% | ACHN renal 1.88% | CCRF-CEM leukemia 6.42% | MOLT-4 leukemia -9.25%

O=C1CSC(c2c(F)cccc2Cl)N1NC(=O)C(O)(c1ccccc1)c1ccccc1 (stereo not drawn)
inactive: SK-MEL-2 melanoma 103% | EKVX NSCLC 95.2% | SN12C renal 93.8% | TK-10 renal 113% | ACHN renal 99.9% | CAKI-1 renal 93.3% | A498 renal 102% | CCRF-CEM leukemia 97% | MOLT-4 leukemia 74%

CSc1nc2ncnc(SC)c2[nH]1
inactive: SK-MEL-2 melanoma 99.4% | EKVX NSCLC 94% | SN12C renal 100% | TK-10 renal 99.8% | ACHN renal 103% | CAKI-1 renal 90.9% | CCRF-CEM leukemia 105% | MOLT-4 leukemia 98.9%

CCc1cc2c(c3ccc(C(=O)CBr)cc13)CCCC2
inactive: SK-MEL-2 melanoma 96.9% | SN12C renal 99.7% | UO-31 renal 81.4% | TK-10 renal 91.9% | ACHN renal 105% | A498 renal 102% | MOLT-4 leukemia 85.8%

COc1ccc2c(c1OC)C(=O)O[C@@H]2[C@H]1c2c(c(C#CC#Cc3ccc(F)c(F)c3)c3c(c2OC)OCO3)CCN1C
inactive: SK-MEL-2 melanoma 91.8% | EKVX NSCLC 90.3% | SN12C renal 100% | TK-10 renal 95.3% | ACHN renal 95% | CAKI-1 renal 86.6% | CCRF-CEM leukemia 101% | MOLT-4 leukemia 89%

CC1(C)NC(=O)c2[nH]c3c(Cl)c(Cl)ccc3c2C1C#N (stereo not drawn)
inactive: SK-MEL-2 melanoma 80.6% | SN12C renal 89.5% | TK-10 renal 63.2% | ACHN renal 78.6% | CAKI-1 renal 49.8% | CCRF-CEM leukemia 70.3% | MOLT-4 leukemia 62%

O=C(Cn1c(=O)ccn(CCCCCCCCOc2ccc(Br)cc2)c1=O)Nc1ccc(Oc2ccc(Cl)cc2)cc1
inactive: SK-MEL-2 melanoma 71% | EKVX NSCLC 50.6% | SN12C renal 67.1% | TK-10 renal 69.6% | ACHN renal 69.1% | A498 renal 54.8% | CCRF-CEM leukemia 54.6% | MOLT-4 leukemia 47.6%

CC1(O)CCC2CC3OC3(C)CCC3OC3(C)C(O)CC1C2(C)C (stereo not drawn)
inactive: SK-MEL-2 melanoma 103% | EKVX NSCLC 87.8% | SN12C renal 103% | TK-10 renal 107% | ACHN renal 101% | CAKI-1 renal 99.2% | CCRF-CEM leukemia 91.5% | MOLT-4 leukemia 106%
